Results filed as inconclusive are left out. Activity calls are given as the source filed them. The calls were made as follows: active = hit-call score of the fitted dose curve at least 0.9, where 1 is the maximum; inconclusive = response in the unintended direction; inactive = score below 0.9.
Assays:
[1] = test system: NCBI gene 24521; assay: NVS_IC_rKATPCh: NovaScreen (NVS) Ion Channel Assay for rat Potassium Channel, ATP-Sensitive (KATPCh) (AID 2283319)
How it was run: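 Primary duplicate screen at 25 uM, then singleton concentration series to 50 uM maximum, in a rat cortex membrane radioligand displacement assay. Binding measured by filtration and scintillation 2 h post-dose; DMSO baseline.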

[2] = biological target: Voltage-dependent N-type calcium channel subunit alpha-1B (Rattus norvegicus) (UniProt Q02294); assay: NVS_IC_rCaChN: NovaScreen (NVS) Ion Channel Assay for rat Calcium Channel, Type N (CaChN) (AID 2283317)
[3] = biological target: rat Opioid Receptor, Non-selective Binding, Oprm1 (gene 25601) (UniProt P33535); assay: NVS_GPCR_rOpiate_NonSelective: NovaScreen (NVS) G Protein-Coupled Receptor Assay for rat Opioid Receptor, Non-selective Binding (AID 2283318)
How it was run: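 Filter-based radioligand displacement using rat forebrain membrane preparations, measured 1.5 h post-dosing. Single-concentration duplicate screen at 25 uM, follow-up in concentration series; activity taken as signal loss relative to DMSO.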

[4] = biological target: rat Thyrotropin Releasing Hormone Receptor (TRH), Trhr (gene 25570) (UniProt Q01717); assay: NVS_GPCR_rTRH: NovaScreen (NVS) G Protein-Coupled Receptor Assay for rat Thyrotropin Releasing Hormone Receptor (TRH) (AID 2283329);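 also: hit means lower bound tracer signal versus DMSO baseline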
How it was run: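 Rat forebrain membranes; radioligand displacement at TRH receptor by filter-based scintillation counting, read 4 h after dosing. Duplicate single-point screen at 25 uM, actives rerun in concentration series; loss of signal relative to DMSO.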

[5] = biological target: human Peripheral-type Benzodiazepine Receptor (PBR), TSPO (gene 706) (UniProt P30536); assay: NVS_MP_hPBR: NovaScreen (NVS) Membrane Protein Assay for human Peripheral-type Benzodiazepine Receptor (PBR) (AID 2283331);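 also: hits reduce radioligand binding relative to DMSO baseline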
How it was run: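 Cell-free radioligand displacement, human colonic membranes, 1 h exposure. Filter radiodetection read-out. Single-concentration duplicates (25 uM), then concentration-response for actives; DMSO negative control.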

[6] = biological target: rat Peripheral-type Benzodiazepine Receptor (PBR), Tspo (gene 24230) (UniProt P16257); assay: NVS_MP_rPBR: NovaScreen (NVS) Membrane Protein Assay for rat Peripheral-type Benzodiazepine Receptor (PBR) (AID 2283335)
How it was run: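 Competitive displacement of specific radioligand from rat kidney membrane PBR, read by filtration and scintillation after 1 h. Compounds first tested at 25 uM in duplicate, then in concentration series; signal loss relative to DMSO.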

[7] = biological target: bovine Gamma-Aminobutyric Acid Type A Receptor BDZ, alpha 5 site (GABARa5), GABRA5 (gene 523515) (UniProt Q08E50); assay: NVS_LGIC_bGABARa5: NovaScreen (NVS) Ligand-Gated Ion Channel Assay for bovine Gamma-Aminobutyric Acid Type A Receptor BDZ, alpha 5 site (GABARa5) (AID 2283323)
How it was run: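 Tested first in duplicate at a single 25 uM, with hits re-run in concentration series to a 50 uM maximum. Bovine hippocampal membranes; specific radioligand displacement measured by filter scintillation counting 1 hr post-dose.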

[8] = NVS_IC_rCaBTZCHL: NovaScreen (NVS) Ion Channel Assay for Calcium Channel, Type L, Benzothiazepine Site (CaBTZCHL) (AID 2283337)
How it was run: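 Rat cortical membrane preparation incubated 1.5 h with compound and benzothiazepine-site radioligand; loss of filter-bound counts versus DMSO marks displacement. Initial duplicate testing at 25 uM, actives followed up in concentration series.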

[9] = biological target: Small conductance calcium-activated potassium channel protein 1 (Rattus norvegicus) (UniProt P70606); assay: NVS_IC_rKCaCh: NovaScreen (NVS) Ion Channel Assay for rat Potassium Channel, Ca2+ Act., VI (KCaCh) (AID 2283336)
How it was run: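 Filter-based scintillation counting of radioligand bound to rat forebrain membrane preparations, measured 1 h after compound addition. Primary screen used 25 uM in duplicate, with concentration-response follow-up; signal decrease relative to DMSO marks activity.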

[10] = biological target: rat Gamma-Aminobutyric Acid Type A Receptor BDZ, alpha 6 site (GABARa6), Gabra6 (gene 29708) (UniProt P30191); assay: NVS_LGIC_rGABARa6: NovaScreen (NVS) Ligand-Gated Ion Channel Assay for rat Gamma-Aminobutyric Acid Type A Receptor BDZ, alpha 6 site (GABARa6) (AID 2283339)
How it was run: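 Actives from a 25 uM duplicate screen were retested in concentration series (max 50 uM). Specific radioligand displacement from rat cerebellar membranes was counted by filter-based scintillation at 1 h; DMSO served as baseline.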

[11] = NVS_IC_rCaDHPRCh_L: NovaScreen (NVS) Ion Channel Assay for rat Calcium Channel, Type L, Dihydropyridine Site (CaDHPRCh_L) (AID 2283320)
How it was run: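 Rat cortex membrane preparation; dihydropyridine-site radioligand displacement read 1 h post-dose by filtration and scintillation. Primary single-point screen 25 uM in duplicate, then concentration series to 50 uM maximum; DMSO as negative control.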

[12] = biological target: Sodium channel protein type 1 subunit alpha (Rattus norvegicus) (UniProt P04774); assay: NVS_IC_rNaCh_site2: NovaScreen (NVS) Ion Channel Assay for rat Sodium Channel, Site 2 (NaCh) (AID 2283322);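 also: hit means loss of radioligand binding signal relative to DMSO so AC50 marks displacement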
How it was run: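 Initial duplicate single-point testing at 25 uM, followed by concentration-response runs for actives. Binding of radioligand to rat forebrain membranes quantified after 1 h via filter-based radiodetection.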

[13] = biological target: Voltage-gated inwardly rectifying potassium channel KCNH2 (Homo sapiens) (UniProt Q12809); assay: NVS_IC_hKhERGCh: NovaScreen (NVS) Ion Channel Assay for human Potassium Channel ERG (KhERGCh) (AID 2283333)
How it was run: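 Membranes from CHO cells expressing human ERG; displacement of radioligand measured by filtration and scintillation after 0.75 h. Single-concentration duplicate screen at 25 uM, then concentration-response for actives; DMSO baseline.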

[14] = biological target: rat Glutamate, NMDA Agonist Site (GluNMDA), Grin1 (gene 24408) (UniProt P35439); assay: NVS_LGIC_rGluNMDA_Agonist: NovaScreen (NVS) Ligand-Gated Ion Channel Assay for rat Glutamate, NMDA Agonist Site (GluNMDA) (AID 2283327)
How it was run: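 Radioligand displacement at the agonist site on rat forebrain membrane preparations, read by filter scintillation after 1 h. Chemicals were first run at 25 uM in duplicate; those passing threshold were titrated to a 50 uM maximum.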

[15] = biological target: rat Glutamate, MK-801 Agonist Site (GluNMDA_MK801), Grin1 (gene 24408) (UniProt P35439); assay: NVS_LGIC_rGluNMDA_MK801_Agonist: NovaScreen (NVS) Ligand-Gated Ion Channel Assay for rat Glutamate, MK-801 Agonist Site (GluNMDA_MK801) (AID 2283340)
How it was run: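 Rat forebrain membrane preparation; MK-801-site radioligand binding read by filtration and scintillation after 1.5 h. Single-point 25 uM duplicate screen, followed by singleton concentration series to 50 uM max; DMSO baseline.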

human Peripheral-type Benzodiazepine Receptor (PBR), TSPO (gene 706), sequence (P30536 whole entry, looked up): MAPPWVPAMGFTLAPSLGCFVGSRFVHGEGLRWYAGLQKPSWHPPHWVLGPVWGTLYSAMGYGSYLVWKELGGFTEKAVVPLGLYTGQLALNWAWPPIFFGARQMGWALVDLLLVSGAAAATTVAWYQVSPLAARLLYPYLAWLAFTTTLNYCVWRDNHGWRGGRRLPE
rat Opioid Receptor, Non-selective Binding, Oprm1 (gene 25601), sequence (P33535 whole entry, looked up): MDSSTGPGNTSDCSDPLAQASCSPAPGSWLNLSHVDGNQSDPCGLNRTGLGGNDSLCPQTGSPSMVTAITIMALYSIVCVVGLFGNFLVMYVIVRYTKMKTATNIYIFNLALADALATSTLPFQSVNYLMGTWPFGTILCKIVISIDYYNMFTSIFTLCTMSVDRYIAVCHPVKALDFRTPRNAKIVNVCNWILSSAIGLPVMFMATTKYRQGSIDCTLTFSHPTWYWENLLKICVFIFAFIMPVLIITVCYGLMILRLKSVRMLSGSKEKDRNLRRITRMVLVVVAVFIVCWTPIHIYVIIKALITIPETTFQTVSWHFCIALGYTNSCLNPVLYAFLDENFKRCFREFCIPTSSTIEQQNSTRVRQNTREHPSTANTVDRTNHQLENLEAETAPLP
rat Peripheral-type Benzodiazepine Receptor (PBR), Tspo (gene 24230), sequence (P16257 whole entry, looked up): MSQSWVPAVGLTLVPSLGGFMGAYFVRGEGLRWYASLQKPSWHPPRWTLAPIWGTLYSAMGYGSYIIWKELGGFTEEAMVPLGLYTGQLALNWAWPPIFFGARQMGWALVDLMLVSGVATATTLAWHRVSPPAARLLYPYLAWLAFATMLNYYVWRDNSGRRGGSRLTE
rat Thyrotropin Releasing Hormone Receptor (TRH), Trhr (gene 25570), sequence (Q01717 whole entry, looked up): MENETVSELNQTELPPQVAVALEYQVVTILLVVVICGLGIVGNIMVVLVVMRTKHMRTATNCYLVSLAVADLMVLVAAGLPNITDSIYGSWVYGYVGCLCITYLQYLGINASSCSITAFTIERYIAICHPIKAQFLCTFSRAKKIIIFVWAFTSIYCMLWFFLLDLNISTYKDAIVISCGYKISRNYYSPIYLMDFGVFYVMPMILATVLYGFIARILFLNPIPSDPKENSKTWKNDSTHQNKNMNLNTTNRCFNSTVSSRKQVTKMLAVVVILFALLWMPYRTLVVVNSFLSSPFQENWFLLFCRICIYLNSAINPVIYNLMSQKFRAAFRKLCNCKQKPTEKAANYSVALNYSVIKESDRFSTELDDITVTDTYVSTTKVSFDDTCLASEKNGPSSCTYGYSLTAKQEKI
bovine Gamma-Aminobutyric Acid Type A Receptor BDZ, alpha 5 site (GABARa5), GABRA5 (gene 523515), sequence (Q08E50 whole entry, looked up): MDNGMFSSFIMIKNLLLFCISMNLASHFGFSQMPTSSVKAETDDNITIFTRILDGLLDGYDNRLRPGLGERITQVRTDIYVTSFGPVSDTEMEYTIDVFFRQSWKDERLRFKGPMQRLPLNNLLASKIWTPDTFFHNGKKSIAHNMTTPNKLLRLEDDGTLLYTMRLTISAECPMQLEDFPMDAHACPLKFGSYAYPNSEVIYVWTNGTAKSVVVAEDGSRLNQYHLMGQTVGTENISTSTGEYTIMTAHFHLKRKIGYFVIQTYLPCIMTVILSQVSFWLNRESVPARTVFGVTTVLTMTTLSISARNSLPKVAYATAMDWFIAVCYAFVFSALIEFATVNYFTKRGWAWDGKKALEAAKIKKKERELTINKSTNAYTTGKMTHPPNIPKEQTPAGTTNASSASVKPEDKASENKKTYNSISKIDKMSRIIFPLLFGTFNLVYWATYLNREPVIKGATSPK
Voltage-gated inwardly rectifying potassium channel KCNH2 (Homo sapiens), sequence (Q12809 whole entry, looked up): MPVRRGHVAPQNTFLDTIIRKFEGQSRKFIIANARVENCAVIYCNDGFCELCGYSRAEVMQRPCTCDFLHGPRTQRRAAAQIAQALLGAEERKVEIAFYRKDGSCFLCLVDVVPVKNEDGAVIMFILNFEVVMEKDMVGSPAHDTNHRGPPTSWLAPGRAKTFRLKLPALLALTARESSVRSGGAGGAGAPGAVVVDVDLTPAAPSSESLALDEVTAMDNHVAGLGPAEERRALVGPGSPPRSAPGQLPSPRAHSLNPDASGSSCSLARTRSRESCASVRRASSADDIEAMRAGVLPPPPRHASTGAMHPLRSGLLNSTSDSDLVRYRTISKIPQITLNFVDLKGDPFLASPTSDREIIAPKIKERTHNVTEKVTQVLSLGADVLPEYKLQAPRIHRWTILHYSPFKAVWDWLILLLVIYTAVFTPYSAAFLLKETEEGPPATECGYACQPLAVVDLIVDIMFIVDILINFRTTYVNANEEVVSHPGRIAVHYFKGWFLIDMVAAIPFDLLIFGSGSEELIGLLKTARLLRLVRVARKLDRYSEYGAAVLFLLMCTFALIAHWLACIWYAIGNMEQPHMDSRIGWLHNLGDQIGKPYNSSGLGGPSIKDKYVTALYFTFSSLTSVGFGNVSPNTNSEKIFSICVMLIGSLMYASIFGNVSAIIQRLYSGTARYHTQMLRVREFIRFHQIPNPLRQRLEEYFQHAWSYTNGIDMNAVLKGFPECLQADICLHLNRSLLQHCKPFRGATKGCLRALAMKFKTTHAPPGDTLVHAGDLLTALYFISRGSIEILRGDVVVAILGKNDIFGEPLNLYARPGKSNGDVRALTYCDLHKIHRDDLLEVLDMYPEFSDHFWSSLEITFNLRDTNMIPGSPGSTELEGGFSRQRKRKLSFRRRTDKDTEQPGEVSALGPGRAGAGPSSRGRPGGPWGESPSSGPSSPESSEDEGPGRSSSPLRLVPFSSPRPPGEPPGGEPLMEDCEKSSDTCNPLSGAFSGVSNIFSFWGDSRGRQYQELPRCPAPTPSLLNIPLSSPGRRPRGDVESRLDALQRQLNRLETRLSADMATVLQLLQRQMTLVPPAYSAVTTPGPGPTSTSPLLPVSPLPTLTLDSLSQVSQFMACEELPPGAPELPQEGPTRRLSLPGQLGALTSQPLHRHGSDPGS
Small conductance calcium-activated potassium channel protein 1 (Rattus norvegicus), sequence (P70606 whole entry, looked up): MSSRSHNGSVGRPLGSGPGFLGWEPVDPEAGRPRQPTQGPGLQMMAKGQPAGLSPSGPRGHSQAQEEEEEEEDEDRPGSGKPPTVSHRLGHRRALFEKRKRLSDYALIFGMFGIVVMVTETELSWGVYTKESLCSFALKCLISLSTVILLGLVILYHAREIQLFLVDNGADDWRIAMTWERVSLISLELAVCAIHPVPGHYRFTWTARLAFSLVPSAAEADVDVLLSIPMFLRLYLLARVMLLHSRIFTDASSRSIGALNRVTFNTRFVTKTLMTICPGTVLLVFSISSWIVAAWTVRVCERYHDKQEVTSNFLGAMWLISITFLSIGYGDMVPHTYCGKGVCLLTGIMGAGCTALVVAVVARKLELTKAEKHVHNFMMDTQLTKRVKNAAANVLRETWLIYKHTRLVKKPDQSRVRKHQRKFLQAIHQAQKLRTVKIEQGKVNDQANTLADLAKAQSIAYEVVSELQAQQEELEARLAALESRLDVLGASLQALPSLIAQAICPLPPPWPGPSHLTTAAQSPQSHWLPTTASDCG
rat Gamma-Aminobutyric Acid Type A Receptor BDZ, alpha 6 site (GABARa6), Gabra6 (gene 29708), sequence (P30191 whole entry, looked up): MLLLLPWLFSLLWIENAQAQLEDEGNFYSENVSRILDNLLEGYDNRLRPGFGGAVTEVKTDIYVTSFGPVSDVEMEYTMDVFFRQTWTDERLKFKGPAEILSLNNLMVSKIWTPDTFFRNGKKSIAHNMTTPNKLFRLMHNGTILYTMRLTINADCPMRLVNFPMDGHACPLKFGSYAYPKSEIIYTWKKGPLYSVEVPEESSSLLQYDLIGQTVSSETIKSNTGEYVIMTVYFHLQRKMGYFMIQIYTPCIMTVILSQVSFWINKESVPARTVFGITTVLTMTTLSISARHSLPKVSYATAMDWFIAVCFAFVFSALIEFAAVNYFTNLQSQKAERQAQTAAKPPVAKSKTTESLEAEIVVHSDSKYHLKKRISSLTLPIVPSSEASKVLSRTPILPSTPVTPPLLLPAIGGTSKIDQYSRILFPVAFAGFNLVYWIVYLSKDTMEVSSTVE

COP(=O)(OC)OC(Br)C(Cl)(Cl)Br (stereo not given)
outcome [1]: inactive

COP(=O)(OC)C(O)C(Cl)(Cl)Cl (stereo not given)
outcome [2]: inactive

CCOC(=O)CC(SP(=O)(OC)OC)C(=O)OCC (stereo not given)
outcome [3]: inactive | outcome [4]: inactive | outcome [5]: inactive | AC50 [6]: 19.7 µM (active)

CC1=NNC(=O)N(/N=C/c2cccnc2)C1
outcome [1]: inactive | outcome [7]: inactive | outcome [5]: inactive | outcome [8]: inactive

CN(C)C(=O)Nc1cccc(C(F)(F)F)c1
AC50 [1]: 10.9 µM (active) | AC50 [5]: 17.9 µM (active) | AC50 [6]: 10.8 µM (active) | outcome [9]: inactive | outcome [10]: inactive

CCCOCC(=Nc1ccc(Cl)cc1C(F)(F)F)n1ccnc1
AC50 [3]: 12.1 µM (active) | outcome [11]: inactive | outcome [12]: inactive | AC50 [5]: 8.63 µM (active) | outcome [13]: inactive | AC50 [6]: 0.807 µM (active) | outcome [8]: inactive

CN1COCN(Cc2cnc(Cl)s2)C1=N[N+](=O)[O-]
outcome [11]: inactive

CCCCOC(=O)c1ccccc1C(=O)O
outcome [2]: inactive | outcome [7]: inactive | outcome [5]: inactive

CCc1cccc(CC)c1N(COC)C(=O)CCl
outcome [3]: inactive | outcome [14]: inactive | AC50 [5]: 11.1 µM (active) | AC50 [6]: 5.18 µM (active)

Cc1cc(C2CC2)nc(Nc2ccccc2)n1
AC50 [12]: 9.68 µM (active) | AC50 [5]: 25 µM (active) | AC50 [6]: 7.55 µM (active)

CSc1nc(NC(C)C)nc(NC(C)C)n1
AC50 [12]: 11.9 µM (active) | AC50 [13]: 6.4 µM (active)

CCc1cccc(C)c1N(C(=O)CCl)C(C)COC (stereo not given)
AC50 [3]: 14.7 µM (active) | AC50 [5]: 9.23 µM (active) | AC50 [6]: 8.9 µM (active) | outcome [15]: inactive

C[Si](Cn1cncn1)(c1ccc(F)cc1)c1ccc(F)cc1
outcome [3]: inactive | AC50 [11]: 25.7 µM (active) | AC50 [12]: 18.1 µM (active) | outcome [4]: inactive | AC50 [5]: 25 µM (active) | outcome [6]: inactive
